Source: PubChem
Pf growth 96h: Primary qHTS for delayed death inhibitors of the malarial parasite plastid, 96 hour incubation | P. falciparum luciferase reporter growth, 96 h | Potency, µM (top dose mostly 28.7 µM), inactives show top-dose activity change, negative = inhibition, most hits filed as inhibitors | actives 6.9% (n = 320,000) | AID 504834, 2011; also: potency is read from the fitted curve at half-maximal effect
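96 h incubation, 37 C, 5% CO2, of luciferase-reporter P. falciparum-infected RBCs (2% hematocrit, 0.05% parasitemia final) with test compounds; endpoint luminescence.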
HCV inh: qHTS Assay for Inhibitors of Hepatitis C Virus (HCV); Huh7.5.1 HCVcc-Cre infection, luciferase reporter, 44 h; Potency, µM (series often up to 41.8 µM), without a hit: at the top dose activity change, negative = inhibition, hits mostly inhibitors; actives 3.4% (n = 340,000); AID 651820, 2012; also: potency is read from the fitted curve at half-maximal effect
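Infectious HCVcc-Cre (~0.5 moi) was added to cells just after compound, with cells seeded 4 h earlier at 1,000 per well. Luciferase activity after 44 h culture reported infection; substrate was incubated 15 min at room temperature before reading.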
HCMV inh: qHTS Assay for inhibitors of the human cytomegalovirus (HCMV) | AID 1259415, 2018 | actives 4.5% (n = 410,000) | HFF cells, HCMV-luciferase reporter, 72 h; active compounds read low | activity change, negative = inhibition, % at 57.5 µM; in the data active = activity change below about -60%; inconclusive = no clear call, values can overlap the other calls; inactive = above about -39%
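HFF cells seeded 16 h at 37C, treated with compounds, infected with luciferase-reporter HCMV at MOI 1 PFU/cell; luciferase read at 72 h post infection, normalized to buffer-only and Salinomycin controls.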
Pf growth 48h: Primary qHTS for delayed death inhibitors of the malarial parasite plastid, 48 hour incubation. P. falciparum luciferase growth in erythrocytes, 48 h. Potency, µM (doses to about 28.7 µM), without a hit: at the top dose activity change, negative = inhibition, usual class: inhibitors. actives 5.9% (n = 310,000). AID 504832, 2011; also: potency is read from the fitted curve at half-maximal effect
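Erythrocytes infected with P. falciparum carrying an integrated firefly luciferase reporter (2% hematocrit, 0.1% parasitemia final) were exposed to compounds in RPMI 1640 with 0.5% Albumax at 37 C, 5% CO2. Growth inhibition was scored as reduced luminescence.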
* hit, by the source's call; i = inactive; ? = inconclusive; / = not tested or not shown; ! = a repeat was not active. The list is not random: actives were taken first. Their share in the collection is about 13%. Unless noted, calls follow the shape of the dose curve; as a rule, active = well fitted inhibition curve with a large enough effect; inconclusive = small, poorly fitted or top-dose-only effect, or another doubt; inactive = no such curve, though single readings can be large or run the other way. % is scaled to controls: 0 for no effect and ±100 for the full control effect.

SMILES	Pf growth 96h	HCV inh	HCMV inh	Pf growth 48h
Cc1ccc(OCCOCCn2c(-c3ccc(Cl)cc3)nc3ccccc3c2=O)cc1	/	/	8	/
CC(Oc1ccccc1)C(=O)OCc1cc(=O)n2nc(C(C)C)sc2n1 (configuration not stated)	/	/	-10	/
COc1ccc(-n2c(-c3ccccc3F)nc3c(cnn3-c3ccc(C)cc3)c2=O)cc1	/	/	10	/
Cc1cc(OCc2cc(C(=O)NC(C)c3c(C)nn(C)c3C)no2)cc(C)c1Cl (configuration not stated)	?	11µM*	?	-21%
COC(=O)C1=C(c2ccc3ccccc3c2)C[C@@H]2CC[C@H]1N2C(=O)NCc1ccc(C(F)(F)F)cc1	?	?	87	8.3µM*
Cc1c(C(=O)NCc2ccccc2C(F)(F)F)sc(=O)n1Cc1cccc(C(F)(F)F)c1	/	/	-16	/
COc1cccc(CNC(=O)CCc2c(C)nc3c(c(C)nn3-c3ccc(C)c(C)c3)c2C)c1	/	/	-18	/
COc1ccc2c(c1)c1c(c(=O)n(-c3cccc(Cl)c3)c(=O)n1CC(=O)N1CCCC1)n2C	/	/	-2	/
O=C(c1coc(=O)c(Br)c1)N1CCCc2ccccc21	?	-27%	-75*	14%
ClCc1nc2ccccc2n1Cc1ccccc1	?	-6%	?	6.6µM*
CC(C)(C)c1cc(C(=O)NNC(=O)Nc2ccccc2)n(Cc2ccccc2)n1	9.3µM*	-24%	-7	5.2µM*
CCOC(=O)Cn1c2c(c(=N)c3c1CCC3)CCC2	0%	-15%	2	1µM*
C=CCN(c1cccc(C(F)(F)F)c1)S(=O)(=O)c1cccc(C(=O)OCC(=O)NCCC)c1	13µM*	-4%	-21	?
CC(=O)c1c(C)n(C)c2ccc(O)cc12	-98%	-6%	-7	/
C=Cc1ccc(Cn2c(C)c(C(=O)NCc3ccc4c(c3)OCO4)sc2=O)cc1	/	/	5	/
COc1cccc(NC(=O)c2ccc3c(c2)CCCC3)c1	311%	1%	26	273%
Cn1c(-[n+]2c(-c3ccccc3)cc(-c3ccccc3)cc2-c2ccccc2)nc2c([N+](=O)[O-])cccc21	?	?	-60*	12µM*
CN(N)c1nc(C(F)(F)F)nc2ccccc12	8%	-8%	?	-30%
CCc1ccc(S(=O)(=O)c2nnn3c2nc(Nc2ccc(C)c(Cl)c2)c2sccc23)cc1	/	/	11	/
O=C(c1ccc2c3c(cccc13)CC2)C1CCCN(Cc2ccccn2)C1 (configuration not stated)	-6%	?	?	2.3µM*
COc1cc(NC(=O)Cn2ncc3c([nH]c4ccc(C)cc43)c2=O)cc(OC)c1OC	/	/	-5	/
N#C/C(=C\C=C\c1ccccc1)c1nc(-c2ccc(Cl)cc2)cs1	123%	-12%	-60*	96%
COC(=O)c1ccc2nc(Nc3nc4c(F)cc(F)cc4s3)sc2c1	-27%	2%	-70*	39%
Cc1cccc(C)c1NC(=O)C(Nc1ccccc1)c1ccccc1F (configuration not stated)	/	/	8	/
COCCCNc1nc2nonc2nc1N1C[C@H]2CC[C@H]1C2	?	-3%	-15	-17%
SMILES	Pf growth 96h	HCV inh	HCMV inh	Pf growth 48h
CN1CCN(NC(=S)Nc2ccc(Oc3ccccc3)cc2)CC1	?	?	-67*	-17%
O=C(NCc1ccccc1Cl)c1cc(=O)[nH]c2ccc(S(=O)(=O)N3CCCCC3)cc12	/	/	17	/
CCCOC(=O)NC(CC)COC(=O)Nc1cccc(C)c1C (configuration not stated)	9.3µM*	?	-5	6%
Cc1nnc(SCC(=O)Nc2ccc(S(=O)(=O)N3CCCCC3)cc2)s1	?	20%	-65*	-15%
Cc1cc(C)cc(NC(=O)CCn2c(=O)c3cccn3c3ccccc32)c1	-8%	3.2µM*	-14	-5%
CC(C)(C)c1ccc(-n2ncc3c2CCCC3NC(=O)c2csnn2)cc1 (configuration not stated)	13%	5%	-8	?
COc1cc(C2C3=C(COC3=O)Oc3cc4c(cc32)OCO4)ccc1OC(C)=O (configuration not stated)	/	-12%	-28	/
CCc1cccc(C)c1NC(=O)C1CCN(c2nnc(C)c3c(C)n(-c4ccccc4)nc23)CC1	/	/	-20	/
O=C(Cc1c(F)cccc1Cl)Nc1ccccc1N1CCCCC1	13µM*	?	-19	0%
COCCN1Cc2cc(C(=O)OC)c3c(c2C1=O)c1ccccc1n3S(=O)(=O)c1ccc(C)cc1	/	/	74	/
